From PubChem
TDP1 cell CPT: DT40-hTDP1 cell growth loss with CPT; chicken DT40 Tdp1-/-;hTDP1 cells + 20 nM CPT, ATP luminescence, 48 h; Potency, µM (titrated, usually from 46.2 µM), inactives show at the highest dose activity change, negative = growth inhibition, hits mostly inhibitors; actives 12% (n = 420,000); AID 686979; further: potency means the concentration at half of the fitted maximal effect; nearly all actives have a fitted effect of over 55% in size
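Cell growth measured by CellTiter-Glo luminescence after a minimum 48 h, 37 C compound exposure with 20 nM CPT in Tdp1-knockout DT40 cells stably expressing hTDP1, seeded 400/well; qHTS titration format.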
HT1080 IDH1KD tx: HT-1080 IDH1 knockdown cell toxicity (counter line); Potency, µM (top dose mostly 46.1 µM), without a hit: top-dose activity, negative = toxicity, most hits filed as cytotoxic; HT-1080 IDH1 knockdown viability, ATP luminescence, 48 h; actives 2% (n = 360,000); AID 686971;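 further: potency means the concentration at half of the fitted maximal effect; 0% = DMSO wells and -100% = cell-free medium wells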
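Luminescent ATP read-out (CellTiter-Glo, 10 min at room temperature) after 48 h compound exposure at 37 °C gave viability of IDH1-knockdown HT-1080 cells. Activity was normalised to DMSO and cell-free wells, then fitted as concentration-response curves.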
HT1080NT lethal: kills 2HG-producing HT-1080-NT fibrosarcoma cells. HT-1080-NT fibrosarcoma viability, CellTiter-Glo ATP luminescence, 48 h. Potency, µM (titrated, usually from 46.1 µM), without a hit: at the highest dose activity, negative = less viability, most hits filed as cytotoxic. actives 1.6% (n = 360,000);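 further: NT is the 2HG producing partner of a matched IDH1 knockdown line; potency means the concentration at half of the fitted maximal effect; 0% = DMSO-treated cells and -100% = media-only wells without cells; nearly all actives have a fitted effect of over 55% in size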
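Luminescent CellTiter-Glo readout after 48 hours of compound exposure at 37 degrees C defined viability of HT-1080-NT cells. Activity was normalized to DMSO wells and cell-free media wells; concentration-response curves were fitted and assigned curve classes.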
IL-1B inflam inh: inhibitors of inflammasome signaling (IL-1 beta secretion); THP-1 LPS/ATP IL-1B secretion, AlphaLISA, 16 h; hits give low values; activity change, % at 57.5 µM; actives 4.7% (n = 360,000); AID 743279; in the data active means activity change below about -50%; inconclusive means mostly about -30% to -49%
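Secreted IL-1B measured by AlphaLISA bead assay after 16 h compound exposure of THP-1 cells; compounds (final up to 57.5 uM) added 1 h before LPS (250 ng/mL) and ATP (1.25 mM) stimulation; lower signal means less secretion.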
TDP1 cell noCPT: qHTS for Inhibitors of human tyrosyl-DNA phosphodiesterase 1 (TDP1): qHTS in cells in absence of CPT; actives 15% (n = 420,000); DT40 Tdp1-/- hTDP1 cells, no CPT, ATP luminescence, 48 h; Potency, µM (highest dose often 46.2 µM), without a hit: at the highest dose activity change, negative = growth inhibition, usual class: inhibitors; further: potency means the concentration at half of the fitted maximal effect; nearly all actives have a fitted effect of over 55% in size
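A cellular qHTS used chicken DT40 cells lacking endogenous Tdp1 but carrying stably transfected human TDP1. Compounds were applied without camptothecin, and cell growth kinetics were judged by ATP-dependent luminescence after ≥48 hr.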
* marks the source's active call; other numbers are inactive results; i = inactive; ? = inconclusive; . = not tested or not shown; [ ] = dose if it differs, or a comment. Sampled rows, rich in hits. Any-hit rate of the full collection: about 19%. Unless noted, the call rests on the fitted dose curve; in most records, active means well fitted curve in the direction sought with a large enough effect; inconclusive means small, poorly fitted or top-dose-only effect, or another doubt; inactive means no such curve, though single readings can be large; an effect the other way counts as inactive or inconclusive. Unless noted, on the % scale 0 is the no-effect control and ±100 the full control effect.

SMILES | TDP1 cell CPT | HT1080 IDH1KD tx | HT1080NT lethal | IL-1B inflam inh | TDP1 cell noCPT
COc1ccc(CCNC(=O)c2ccc(NS(=O)(=O)c3ccc4[nH]c(=O)[nH]c4c3)cc2)cc1 | 22% | -3% | 4% | 6 | 7%
CSc1nc2nccc(/C=C\c3ccccc3)n2n1 | ? | ? | ? | -105* | 23µM*
COc1ccc(NC(=O)CN(C)C(=O)C2(c3ccccc3)CCCC2)cc1 | ? | -9% | -1% | -11 | ?
COCCNc1nc(-c2ccc(N(C)C)cc2)nc2ccccc12 | ? | . | . | . | 21µM*
OC[C@@H]1[C@@H](c2ccc(F)cc2)C(c2cccc(Cl)c2)=NN1c1ccccc1 | 21µM* | -21% | -21% | ? | 23µM*
O=C(N/N=C/C=C/c1ccccc1)c1ccncc1 | ? | -16% | -8% | 2 | 21µM*
CC(C(=O)NC1CCCc2ccccc21)N1CCN(c2ccc(F)cc2)CC1 (centres undefined) | ? | -24% | -19% | -5 | 16µM*
O=[N+]([O-])/C(C(Cl)=C(Cl)Cl)=C(/NC1CC1)Sc1ccccc1 | ? | 6% | 5% | ? | 23µM*
CC(C)CNC(=O)CSc1nc2nn(-c3ccccc3)c(=O)c-2c2n1CCCCC2 | 1% | -3% | -3% | -53* | -8%
COc1ccc(CNC(=O)COc2ccc(S(=O)(=O)N3CCOCC3)cc2C)cc1 | -13% | 12% | 3% | -16 | -26%
CC1(c2ccccc2)NC(=O)N(CC(=O)Nc2ccccc2N2CCCCC2)C1=O (centres undefined) | ? | 5% | 15% | 1 | ?
COc1cccc(C(=O)/C=C/c2ccc(SC)cc2)c1 | ? | ? | -3% | -20 | ?
Cc1cccc(Nc2nn3c(=O)c4ccccc4nc3s2)c1 | -3% | -10% | -6% | -18 | -9%
COc1cc(-c2nnc(-c3cccnc3)o2)cc(OC)c1OC | ? | 7% | -3% | -11 | -3%
COc1cc(OC)c(N(C)S(=O)(=O)c2cccc(C(=O)OCC(=O)N3CCOCC3)c2)cc1Cl | ? | 4% | 0% | 36 | ?
OC(c1cc(F)cc(Cl)c1)c1ncc(-c2ccc(Cl)cc2)[nH]1 (centres undefined) | 18µM* | ? | ? | -12 | ?
COc1ccc(N)cc1-n1c(C)ccc1C | 7.3µM* | -19% | -11% | ? | -24%
COc1ccc(C=NNC(=S)NC23CC4CC(CC(C4)C2)C3)cc1OC | ? | -1% | 0% | -8 | ?
CCCNC(=O)c1cc(S(=O)(=O)N2CCCCC2)ccc1N1CCOCC1 | -11% | -2% | -1% | 7 | -4%
O=C1c2ccccc2C(=O)N1CCc1c(-c2[nH]c3ccccc3c2CCN2C(=O)c3ccccc3C2=O)[nH]c2ccccc12 | 21µM* | 13% | 8% | 15 | 18µM*
Cc1ccc(C)c(NC(=O)C(C)n2c(=O)cc(C(F)(F)F)c3c(C)nn(C)c32)c1 (centres undefined) | -20% | . | . | . | 2%
Cc1cccc(NC(=O)c2cc3c(=O)n(Cc4cccnc4)ccc3nc2C)c1 | -22% | . | . | . | ?
O=P(c1ccccc1)(c1ccccc1)c1cc(S(=O)(=O)O)ccc1O | -1% | 7% | 2% | 4 | 20%
COc1ccc(CC(=O)Nc2ccc(-c3cn4ccccc4n3)cc2)cc1 | 13µM* | ? | ? | 19 | ?
CCN(CC)C(=O)c1[nH]cnc1C(=O)Nc1ccc(OC)cc1 | -12% | -2% | 2% | -22 | -6%
SMILES | TDP1 cell CPT | HT1080 IDH1KD tx | HT1080NT lethal | IL-1B inflam inh | TDP1 cell noCPT
CCOC(=O)C1(CC2CC2)CCN(C(=O)c2ocnc2C)CC1 | -17% | 3% | 16% | 0 | -23%
CCOC(=O)[C@]12CCC=C1N(CCC1=CCCCC1)C(=O)[C@H](CC(=O)NCc1ccccc1)C2 | ? | -1% | 2% | -1 | ?
C/C(N)=C(/C#N)C(=O)COC(=O)c1cccc(O)c1 | -22% | 7% | 11% | -54* | -2%
O=C(NNC(=O)c1cc(-c2ccncc2)nc2ccccc12)Nc1ccc(F)cc1 | ? | 12% | 6% | i | ?
COc1ccccc1C(=O)Nc1ccc2c(c1)nc1n2CCN(C2CCCCC2)C1 | 15µM* | ? | ? | 68 | 23µM*
Cc1ccc(-c2noc(CCC(=O)NC3CCCC3)n2)cc1 | ? | -5% | -12% | 16 | ?
FC(F)Sc1ccc(N=C2NN=C(c3ccc4c(c3)OCCO4)CS2)cc1 | 18µM* | ? | ? | -2 | 21µM*
CC[C@@]1(O)C(=O)OCc2c1cc1n(c2=O)Cc2cc3c([N+](=O)[O-])cccc3nc2-1 | 0.034µM* | . | . | . | 0.21µM*
CCC(=O)NNc1ccc(Br)cc1 | -8% | 4.1µM* | 3.7µM* | -8 | -28%
Cc1oc(-c2ccccc2NC(=O)c2cccnc2)nc1CNC(=O)c1ccc(N(C)C)cc1 | 1% | . | . | . | -16%
CC1(C)S[C@@H]2[C@H](NC(=O)COc3ccccc3)C(=O)N2[C@@H]1C(=O)OCc1cccc2cccnc12 | 12% | . | . | . | -13%
Cc1ccc(/C=N/NC(=O)c2nnn(-c3nonc3N)c2-c2ccc3c(c2)OCO3)s1 | -11% | -17% | -2% | 5 | -21%
COc1ccc(N2C(=O)CSC23C(=O)N(CC(=O)Nc2ccccc2F)c2ccccc23)cc1 (centres undefined) | -10% | . | . | . | -28%
CCOC(=O)C1CCCCN1Cc1nc(N2CCN(C(C)=O)CC2)c2ccccc2n1 (centres undefined) | -6%[9.04 µM] | . | . | . | -28%
CN(C)CCCn1c(N)c(S(=O)(=O)c2ccccc2)c2nc3ccccc3nc21 | 18µM* | -1% | -1% | -27 | ?
O=c1oc2ccccc2nc1/C=C(O)/C=C\c1ccccc1 | 15µM* | 13% | 0% | -54* | 23µM*
CCOC(=O)c1c(NC(=O)COc2ccc(Cl)cc2Cl)sc2c1CCCCC2 | -4% | . | . | . | -16%
O=C(Cc1ccc([N+](=O)[O-])cc1)N1N=C(c2ccncc2)CC1(O)C(F)(F)F (centres undefined) | 21µM* | 8% | 5% | 9 | ?
COCCCNC(=O)c1ccc(Cn2c(=O)c3ccccc3n(CC(=O)NCCc3ccc(OC)c(OC)c3)c2=O)cc1 | 23µM* | 2% | -10% | -5 | 18µM*
